Test results as given in PubChem BioAssay (EPA / NIEHS).
Calls of active or inactive are those of the source. How the source made its calls: active means hit-call score of the fitted dose curve at least 0.9, where 1 is the maximum; inactive means score below 0.9.

Test: ATG_GATA_CIS: Attagene CIS-FACTORIAL HepG2 Assay for human GATA Binding Protein (AID 2282944)
Conditions: HepG2 GATA cis-element reporter, Attagene multiplex mRNA; actives raise or lower the signal
Protocol: ATG_CIS is a cell-based, multiplexed-readout assay that uses HepG2, a human liver cell line, with measurements taken at 24 hours after chemical dosing in a 24-well plate.ATG_GATA_CIS is one of 52 assay component(s) measured or calculated from the ATG_CIS assay. It is designed to make measurements of mRNA induction, a form of inducible reporter, as detected with fluorescence intensity signals by Reverse transcription polymerase chain reaction (RT-PCR) and Capillary electrophoresis technology.Data from the assay component ATG_GATA_CIS was analyzed into 1 assay endpoint. This assay endpoint, ATG_GATA_CIS, was analyzed with bidirectional fitting relative to DMSO as the negative control and baseline of activity. Using a type of inducible reporter, measures of mRNA for gain or loss-of-signal activity can be used to understand the reporter gene at the transcription factor-level as they relate to the gene GATA1. Furthermore, this assay endpoint can be referred to as a primary readout, because this assay has produced multiple assay endpoints where this one serves a reporter gene function. To generalize the intended target to other relatable targets, this assay endpoint is annotated to the dna binding intended target family, where the subfamily is GATA proteins.
Human liver HepG2 cells are transiently transfected with multiple reporter transcription units (MRTUs) in 6-well plates using FuGene 6 reagent (Roche; 3 ml FuGene/1 mg DNA). The MRTU constructs are regulated by a cis-regulating element (promoter). […] A major difference between the CIS and TRANS system is that in CIS activities of endogenous TFs are measured, whereas the TRANS assay evaluates changes in activities of exogenous, chimeric NR-Gal4 proteins. […] At the end of 24 hour incubation, total RNA was isolated using TriZol reagent (Invitrogen). The isolated RNA is then reverse-transcribed using oligo(dT) primer and Mo-MLV reverse transcriptase (Invitrogen) with DNAse I (Ambion) treatment for 30 min. The one-tenth of the produced cDNA was amplified by PCR using Taq DNA polymerase (Invitrogen) and two reporter sequence-specific primers. The PCR products were fluorescently labeled by primer extension with 6-arboxyfluorescein (6-FAM) 5'-labeled reporter sequence-specific primer (2 min at 95 C, 20 s at 68 C and 10 min at 72 C) and these products were digested with 5U of HpaI (New England Biolabs) for 2h at 37 C. The fragments were purified using Qiaquick PCR columns (Qiagen), analyzed on an ABI 3130xL genetic analyzer (Applied Biosystems) with peak positions identified by using a set of X-rhodamine (ROX)-labeled MapMarker1000 molecular weight standards (BioVentures). The raw capillary electrophoresis data was processed using Attagraph software (Attagene).

outcome, inactive:
CN(C)CCCN(C)C
O=C(O)C(c1ccc(Cl)cc1)c1ccc(Cl)cc1
C[Si](C)O[Si](C)(C)O[Si](C)(C)O[Si](C)C
CC1(C)O[C@@H]2C[C@H]3[C@@H]4C[C@H](F)C5=CC(=O)C=C[C@]5(C)[C@@]4(F)[C@@H](O)C[C@]3(C)[C@]2(C(=O)CO)O1
CC1=CC[C@H](C(C)C)C=C1
O=C1OC(=O)c2cc(Oc3ccc4c(c3)C(=O)OC4=O)ccc21
CC(CC=O)CCCC(C)(C)O (stereo not given)
CCO[Si](CCCN=C=O)(OCC)OCC
Cc1cc(C)c(C)c(O)c1
FC(F)=C(F)OC(F)(F)C(F)(F)C(F)(F)F
OC1OCCOC1O (stereo not given)
C=CC(C)(CCC=C(C)C)OC(=O)CC(C)C (stereo not given)
c1cc(C(c2ccc(OCC3CO3)cc2)C(c2ccc(OCC3CO3)cc2)c2ccc(OCC3CO3)cc2)ccc1OCC1CO1 (stereo not given)
[Cl][In]([Cl])[Cl]
CC(=O)C=CC1C(C)=CCC(C)C1(C)C (stereo not given)
Nc1ccc(N=Nc2ccccc2)c(N)n1
OCCN(CCO)c1ccccc1
CCOC(=O)c1ccc(N(C)C)cc1
CCCCCCCCCCCCCCCC[N+](C)(C)CC
CC[C@H]1OC(=O)[C@H](C)[C@@H](O[C@H]2C[C@@](C)(OC)[C@@H](O)[C@H](C)O2)[C@H](C)[C@@H](O[C@@H]2O[C@H](C)C[C@H](N(C)C)[C@H]2O)[C@](C)(O)C[C@@H](C)C(=NOCOCCOC)[C@H](C)[C@@H](O)[C@]1(C)O
CC(=O)OCC(C)OC(C)=O (stereo not given)
C1CN(SSN2CCOCC2)CCO1
CC1=NN(c2cc(S(=O)(=O)O)ccc2Cl)C(=O)C1N=Nc1ccccc1 (stereo not given)
CCOC(F)(F)C(F)(F)C(F)(F)C(F)(F)F
O=C(Nc1ccccc1SSc1ccccc1NC(=O)c1ccccc1)c1ccccc1
CC(C)(C)C1CCCCC1=O (stereo not given)
CC(=O)Nc1nnc(S(N)(=O)=O)s1
CN1C(=O)N(C)C(O)C1O (stereo not given)
O=C1Nc2ccccc2C1(c1ccc(O)cc1)c1ccc(O)cc1
O=S1(=O)OC(c2ccc(O)cc2)(c2ccc(O)cc2)c2ccccc21
CCOC(=O)CC
O=C1C=CC(=O)O1
O=CC1CC1
Cc1ccc(N/N=c2\c(=O)cc/c(=N/Nc3ccc(S(=O)(=O)O)cc3)c2=O)c(C)c1
CCOc1ccc(N)c([N+](=O)[O-])c1
CC(C)=CCC/C(C)=C\C#N
CC(=O)[C@H]1[C@H](C#N)C[C@H]2[C@@H]3CC=C4C[C@@H](O)CC[C@]4(C)[C@H]3CC[C@@]21C
CC/C=C\C/C=C\C/C=C\CCCCCCCC(=O)O
CC(=O)OCCC1CCCCC1
CCCCCCCCCCCCCCCC(=O)OCC
